Only some compounds are listed: those with a hit (about 5.9% of all), similar ones and a draw of the others.
ATXN2 expr inh: ATXN2 expression inhibition; HEK-293 ATXN2-luciferase reporter, luminescence, 24 h; Potency, µM (top dose mostly 57 µM), inactives show top-dose activity change, negative = inhibition, usual class: inhibitors; 360,000 tested, 0.72% active; AID 1745845; note: % is set by controls: 0 for no effect and ±100 for the full control effect; nearly all actives have a fitted effect of over 55% in size
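ATXN2-luciferase reporter cells (luciferase flanked by upstream and downstream ATXN2 gene portions) were treated 24 h at 37 °C with compounds at up to 57 uM. SteadyGlo luminescence gave expression; GF-AFC fluorescence gave viability.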
ATXN viability: cell viability loss in ATXN counter-screen. S2 cells (HEK-293 line with an ATXN2-luciferase reporter) viability, CellTiter-Fluor protease fluorescence, 24 h. Potency, µM (top dose mostly 56.7 µM), hits mostly cytotoxic. 400,000 tested, 0.49% active; note: nearly all actives have a fitted effect of over 40% in size
TGFb SMAD3 inh: blocks TGF-b signaling | HepG2 CAGA-GFP TGF-b/SMAD3 reporter, GFP fluorescence, 18 h; TGF-beta stimulated, 500 pg/mL final | AID 588855 | Potency, µM (highest dose often 46.1 µM), for inactives: top-dose activity, negative = inhibition, most hits filed as inhibitors | 410,000 tested, 1.2% active; note: % is set by controls: 0 for no effect and ±100 for the full control effect; nearly all actives have a fitted effect of over 65% in size
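Inhibition was scored as loss of TGF-beta-induced (500 pg/mL final, 18 hours, 37 degrees C) GFP in HEPG2 cells carrying a CAGA-GFP reporter, in DMEM with 1% FBS. Well GFP was summed per cell; Activity was normalised to unstimulated and stimulated DMSO wells, then concentration-response fitting.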
HepG2 tox: kills HepG2 cells in TGF-b inhibitor counter-screen; HepG2 CAGA-GFP viability, ATP luminescence, 18 h; Potency, µM (top dose mostly 46.1 µM), inactives show at the highest dose activity change, negative = cytotoxicity, actives largely listed as cytotoxic; 410,000 tested, 0.76% active; AID 588856
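HepG2 CAGA-GFP cells (1000/well, DMEM with 1% FBS) received compound, then TGF-beta at 500 pg/mL final, and were incubated 18 hours at 37 degrees C. Viability was read by CellTiter-Glo luminescence. Media-only wells were set as complete cell-killing and DMSO as no toxicity.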
KB-3-1 cytotox: KB-3-1 parental cell cytotoxicity | KB-3-1 viability, CellTiter-Glo ATP luminescence, 72 h | Potency, µM (titrated, usually from 46.1 µM), actives largely listed as cytotoxic | 400,000 tested, 1.4% active | AID 1347075; note: % is set by controls: 0 for no effect and ±100 for the full control effect; nearly all actives have a fitted effect of over 60% in size
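Here the drug-naive KB-3-1 line serves as comparator for MDR sub-line selectivity; cells received compound titrations, 72 h at 37 °C, then CellTiter-Glo readout.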
KB-V1 cytotox: kills drug-selected multidrug resistant KB-V1 cells; KB-V1 MDR cells viability, CellTiter-Glo, 72 h; Potency, µM (top dose mostly 46.1 µM), hits mostly cytotoxic; 400,000 tested, 3.4% active; AID 1347076; note: % is set by controls: 0 for no effect and ±100 for the full control effect; nearly all actives have a fitted effect of over 60% in size
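Cells of the MDR subline KB-V1 are plated, dosed with compound at multiple concentrations, and incubated 72 h at 37 degrees C; CellTiter-Glo is then added and luminescence read after 10 min.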
The depositor's hits bear a star; i = inactive; ? = inconclusive; · = no result shown; ! = not active in a repeat; [ ] = remark or other dose. Calls come from the whole dose curve; as a rule, active = well fitted curve in the direction sought with a large enough effect; inconclusive = small, poorly fitted or top-dose-only effect, or another doubt; inactive = no such curve, though single readings can be large; an effect the other way counts as inactive or inconclusive. Potency is the fitted concentration of half-maximal effect.

SMILES	ATXN2 expr inh	ATXN viability	TGFb SMAD3 inh	HepG2 tox	KB-3-1 cytotox	KB-V1 cytotox
N#Cc1cc2c(nc1SCC(=O)Nc1ccc(Cl)cc1)C1CCN2CC1	-1.5%	i	8.0%	-26.9%	?	2.91µM*
COc1ccc2c(c1)[nH]c1c(C)nccc12	2.8%	i	?	-10.6%	?	23.1µM*!
CCOc1cccc(CNCCc2c(C)[nH]c3ccc(OC(F)(F)F)cc23)c1O	·	?	-9.2%	-0.7%	i	23.1µM*
COc1ccc(NC(=O)Cn2c(=O)oc3cc(S(=O)(=O)N4CCC(C)CC4)ccc32)c(OC)c1	·	·	12.6µM*	-30.3%	?	i
Cc1cccc(N=C2c3cc([N+](=O)[O-])ccc3-c3c2cc([N+](=O)[O-])cc3[N+](=O)[O-])c1	?	?	-6.4%	-15.6%	14.6µM*	?
CC(C)(C)c1cc(C=C(C#N)C#N)cc(Br)c1O	27.3µM*	·	·	·	·	·
NC(=O)c1cc([N+](=O)[O-])cc([N+](=O)[O-])c1	?	i	-1.4%	-7.6%	i	i
O=C1OC(CCN2CCCCC2)OC1(c1ccccc1)c1ccccc1 (stereo unspecified)	-4.5%	i	·	·	·	·
CCc1ccc(NC(=O)c2cnc3sc(N4CCCC4)nn3c2=O)cc1	·	·	?	-8.3%	·	·
O=S(=O)(c1ccc(F)c(F)c1F)N1CCN(c2ncnc3sccc23)CC1	0.0%	i	?	-4.7%	?	2.31µM*
Cc1[nH]c2ccc(OC(F)(F)F)cc2c1CCNCc1cccc([N+](=O)[O-])c1	?	i	?	i	?	?
N#Cc1cc2c(nc1SCC(=O)Nc1cc(Cl)ccc1Cl)C1CCN2CC1	?	?	?	-96.0%	?	4.11µM*
CC(C)(C)c1cc([N+](=O)[O-])cc(C(C)(C)C)c1O	?	?	7.94µM*	-40.2%	11.6µM*	i
O=Cc1cn(Cc2c(F)cccc2Cl)c2ccccc12	·	?	3.55µM*	-5.8%	?	16.4µM*
O=Cc1cn(CCCOc2ccccc2)c2ccccc12	0.2%	i	?	-22.5%	i	i
CC(N)Cc1ccc2c(c1)OCO2 (stereo unspecified)	·	i	·	·	·	·
CCN1C(=O)c2ccccc2Sc2ccc(NC(=O)Nc3ccc(Br)c(C)c3)cc21	?	?	?	-2.4%	i	?
CCOC(=O)c1ccc(N2C(=O)c3n[nH]c(-c4cccs4)c3C2c2ccc(Cl)cc2Cl)cc1 (stereo unspecified)	?	?	4.47µM*	-112.2%	?	?
COc1cc(C=C2C(=O)NC(=O)NC2=O)ccc1OCc1ccc([N+](=O)[O-])cc1	47.7%	i	0.0%	1.0%	i	i
CCCCCn1c(=O)c(C(=O)NCCc2ccccc2)c(O)c2ccccc21	-16.0%	i	-1.9%	0.2%	?	?
CCc1ccc(NC(=O)c2ccc3oc(=O)n(Cc4ccccc4)c3c2)cc1	-15.0%	?	?	-21.2%	?	i
O=C(CNC(=O)OCc1ccccc1)NCC(=O)Nc1ccc(Br)cc1C(=O)c1ccccc1	4.0%	?	1.3%	-0.8%	i	?
COc1ccc(OC)c(C[C@H](C)N)c1	·	i	·	·	·	·
Cc1c(C(=O)Nc2cccc(C(F)(F)F)c2)cc(-c2ccccc2)n1CCCN1CCOCC1	-14.0%	·	·	·	·	·
CCC(=O)c1cn(Cc2ccc(C#N)cc2)c2ccccc12	5.4%	i	0.0%	16.1%	i	?
SMILES	ATXN2 expr inh	ATXN viability	TGFb SMAD3 inh	HepG2 tox	KB-3-1 cytotox	KB-V1 cytotox
Cc1ccc(NC(=O)Nc2cc3c(cc2N2CCCCC2)n(C)c(=O)n3C)cc1Cl	-17.7%	i	?	-9.5%	i	i
Fc1cc(Br)ccc1CBr	12.2%	i	·	·	·	·
Nc1c(C(=O)NCc2ccco2)c2nc3ccccc3nc2n1Cc1ccccc1	·	·	11.2µM*	-53.4%	i	i
CCOC(=O)c1sc(/N=C/c2c(O)n(-c3ccccc3)c(=O)[nH]c2=O)c(C#N)c1C	6.3%	?	24.1%	1.2%	?	11.6µM*
C(#CCN1CCOCC1)COC/C=C/c1ccccc1	14.4%	i	-5.3%	11.0%	i	20.6µM*
O=[N+]([O-])c1ccc(-[n+]2c(-c3ccccc3)cc(-c3ccccc3)cc2-c2ccccc2)cc1	·	i	-13.9%	-2.6%	i	i
Cc1cccc2c1=NC(=O)/C(=C/c1c(O)[nH]c(=O)[nH]c1=O)C=2	-4.3%	i	1.0%	-5.3%	i	i
C#CC1(O)CCC2C3CCC4=CC(=O)CCC4=C3C=CC21C (stereo unspecified)	11.1%	i	3.1%	-7.5%	2.31µM*	2.59µM*
CCCCn1c(=O)c(C(=O)NCc2ccccc2OC)c(O)c2ccccc21	-17.5%	i	7.9%	4.8%	23.1µM*	?
CCCCOc1nc2ccccc2c(=O)n1-c1ccccc1	-7.7%	?	-14.2%	-11.2%	i	16.4µM*
O=C(c1cc(S(=O)(=O)N2CCCCC2)ccc1F)N1CCC2(CC1)OCCO2	0.9%	i	-0.7%	6.4%	i	i
CCOC(C(=O)OCCN(C)C)(c1ccccc1)c1ccccc1	-21.0%	i	·	·	·	·
O=C1NC(=O)C(Cc2ccccc2)(Cc2ccccc2)C(=O)N1Cc1ccccc1	-13.9%	i	?	-52.9%	?	16.4µM*
Clc1ccc(COC(Cn2ccnc2)c2ccc(Cl)cc2Cl)c(Cl)c1 (stereo unspecified)	?	?	?	15.8µM*!	i	?
CC12CCC(=O)C=C1C=CC1C2CCC2(C)C(O)CCC12 (stereo unspecified)	9.2%	i	24.3%	19.2%	8.2µM*	2.06µM*
COc1ccc(S(=O)(=O)N(C)C[C@H]2OCCCC[C@@H](C)Oc3ccc(N(C)C)cc3C(=O)N([C@H](C)CO)C[C@@H]2C)cc1	-11.9%	?	-6.3%	-11.0%	i	i
CN(C)c1ccc(C(=O)N/N=C/C23CC[C@@H](O)CC2(O)CC[C@@H]2[C@@H]3CCC3(C)C(C4=CC(=O)OC4)CCC23O)cc1 (stereo partly specified)	·	?	?	-86.9%	6.51µM*	?
